Reference: PubChem BioAssay (NCI)
About 83,000 compounds went through this panel and 20% of them were active in at least one assay; those are over-represented in the sample as a whole.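 In brief: 96-well plates, 48 h treatment, single concentration, percent growth endpoint.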 Activity calls are given as the source filed them. The calls were made as follows: active = growth percent below 10; inactive = the rest.

Experiments:
Assay in all cases: NCI-60 one-dose screen, 48 h (100 = growth as untreated, 0 = no growth, -100 = all killed)
Conditions in all cases: 10 µM unless noted
SR leukemia = test system: SR leukemia
RPMI-8226 leukemia = test system: RPMI-8226 leukemia
OVCAR-8 ovarian = test system: OVCAR-8 ovarian
OVCAR-5 ovarian = test system: OVCAR-5 ovarian
OVCAR-4 ovarian = test system: OVCAR-4 ovarian
SK-OV-3 ovarian = test system: SK-OV-3 ovarian
IGROV1 ovarian = test system: IGROV1 ovarian
OVCAR-3 ovarian = test system: OVCAR-3 ovarian
HS 578T breast = test system: HS 578T breast
NCI/ADR-RES ovarian = test system: NCI/ADR-RES ovarian
T-47D breast = test system: T-47D breast
BT-549 breast = test system: BT-549 breast
MDA-MB-435 melanoma = test system: MDA-MB-435 melanoma
SW-620 colon = test system: SW-620 colon
MCF7 breast = test system: MCF7 breast
HCT-116 colon = test system: HCT-116 colon
HCC-2998 colon = test system: HCC-2998 colon
KM12 colon = test system: KM12 colon

Measured: growth

Nc1nc(Br)nc2c1ncn2C1CC(O)C(CO)O1 (stereo not given)
inactive: SR leukemia 52.2% | RPMI-8226 leukemia 73.5% | OVCAR-8 ovarian 35.9% | OVCAR-5 ovarian 76.3% | OVCAR-4 ovarian 81.9% | SK-OV-3 ovarian 94.2% | IGROV1 ovarian 96.3% | OVCAR-3 ovarian 80.9% | HS 578T breast 91.7% | NCI/ADR-RES ovarian 22.3% | T-47D breast 70.1% | BT-549 breast 50.1% | MDA-MB-435 melanoma 56.5% | SW-620 colon 60.1% | MCF7 breast 28.4% | HCT-116 colon 37.9% | HCC-2998 colon 58.9% | KM12 colon 78.6%

O=C(/C=C/c1cccc2ccccc12)Nc1ncc(Cc2ccccc2)s1
active: RPMI-8226 leukemia 8.58% | OVCAR-4 ovarian 6.74% | OVCAR-3 ovarian -17.8% | NCI/ADR-RES ovarian -8.05% | MDA-MB-435 melanoma -64.7%
inactive: SR leukemia 13.1% | OVCAR-8 ovarian 29% | OVCAR-5 ovarian 22.7% | SK-OV-3 ovarian 20.9% | IGROV1 ovarian 15.8% | HS 578T breast 12.7% | T-47D breast 16% | BT-549 breast 24.8% | SW-620 colon 13.7% | MCF7 breast 10.8% | HCC-2998 colon 54.3% | KM12 colon 15.8%

N#CC1c2ccccc2-c2ccccc2N1C(=O)c1ccccc1 (stereo not given)
inactive: SR leukemia 65.2% | RPMI-8226 leukemia 26.4% | OVCAR-8 ovarian 22.3% | OVCAR-5 ovarian 41.8% | OVCAR-4 ovarian 38.1% | SK-OV-3 ovarian 54.3% | IGROV1 ovarian 24.2% | T-47D breast 73.7% | BT-549 breast 21.5% | SW-620 colon 27.3% | MCF7 breast 22.3%
active: OVCAR-3 ovarian -8.36% | HS 578T breast 7.52% | NCI/ADR-RES ovarian -47.4% | MDA-MB-435 melanoma -13.6% | HCC-2998 colon -46.1% | KM12 colon 5.94%

COC(=O)[C@]12CC[C@@H](C)[C@H](C)[C@@H]1C1=CC[C@@H]3[C@@]4(C)C[C@@H](OC(C)=O)[C@H](O)[C@@](C)(CO)[C@@H]4[C@H](O)C[C@@]3(C)[C@]1(C)CC2
active: SR leukemia -45.7% | RPMI-8226 leukemia -29.4% | OVCAR-8 ovarian -60.9% | OVCAR-5 ovarian -78.2% | OVCAR-4 ovarian -79.6% | SK-OV-3 ovarian -95.4% | IGROV1 ovarian -58.8% | OVCAR-3 ovarian -85% | HS 578T breast -50.5% | NCI/ADR-RES ovarian -67.6% | T-47D breast -66.9% | BT-549 breast -81.5% | MDA-MB-435 melanoma -96.4% | SW-620 colon -67.8% | MCF7 breast -73.5% | HCT-116 colon -65.4% | HCC-2998 colon -87.8% | KM12 colon -84.2%

CC(=O)O[C@H]1CC[C@]2(C)[C@H]3CC=C4[C@@H]5[C@H](C)[C@@H](C)CC[C@]5(C(=O)NCCNCCNCCN)CC[C@@]4(C)[C@]3(C)CC[C@H]2C1(C)C
inactive: RPMI-8226 leukemia 42.3% | OVCAR-8 ovarian 96% | OVCAR-5 ovarian 96.1% | OVCAR-4 ovarian 95.2% | SK-OV-3 ovarian 106% | IGROV1 ovarian 57% | OVCAR-3 ovarian 89.8% | HS 578T breast 95.4% | NCI/ADR-RES ovarian 89.8% | T-47D breast 63.8% | BT-549 breast 93.7% | MDA-MB-435 melanoma 83% | SW-620 colon 87.3% | MCF7 breast 58.1% | HCT-116 colon 62.3% | HCC-2998 colon 80% | KM12 colon 86.2%
active: SR leukemia -5.48%

O=S(=O)(NCCNc1cc(-c2cn(-c3ccccc3)nc2-c2cccc(O)c2)ccn1)c1ccccc1
inactive: SR leukemia 11.7% | RPMI-8226 leukemia 32.7% | OVCAR-8 ovarian 49.8% | OVCAR-5 ovarian 92.1% | OVCAR-4 ovarian 56.3% | SK-OV-3 ovarian 69.5% | IGROV1 ovarian 57.1% | OVCAR-3 ovarian 63.3% | HS 578T breast 45.2% | NCI/ADR-RES ovarian 43.9% | T-47D breast 26.4% | BT-549 breast 67.8% | MDA-MB-435 melanoma 14.7% | SW-620 colon 44.4% | MCF7 breast 37.2% | HCC-2998 colon 25.4%

N#CC1=C(N)Oc2ccc3ccccc3c2C1c1ccccc1Cl (stereo not given)
active: NCI/ADR-RES ovarian 9.51% | MDA-MB-435 melanoma -8.55%
inactive: SR leukemia 26.1% | RPMI-8226 leukemia 32.9% | OVCAR-8 ovarian 61.8% | OVCAR-5 ovarian 77.2% | OVCAR-4 ovarian 78.9% | SK-OV-3 ovarian 55.9% | IGROV1 ovarian 34.1% | OVCAR-3 ovarian 31.2% | HS 578T breast 40.4% | T-47D breast 38% | BT-549 breast 31.7% | SW-620 colon 30.6% | MCF7 breast 18.1% | HCC-2998 colon 76% | KM12 colon 36%

COC(=O)[C@]12CC[C@@H](C)[C@H](C)[C@@H]1C1=CC[C@@H]3[C@@]4(C)C(c5ncon5)=C[C@@](C)(CO)C4=CC[C@@]3(C)[C@]1(C)CC2
active: SR leukemia -15.5% | RPMI-8226 leukemia -32.4% | OVCAR-8 ovarian -6.22% | OVCAR-5 ovarian -56.2% | OVCAR-4 ovarian 5.83% | IGROV1 ovarian -10.8% | OVCAR-3 ovarian -86.8% | NCI/ADR-RES ovarian 6.21% | T-47D breast -0.698% | BT-549 breast 8.08% | MDA-MB-435 melanoma -24% | SW-620 colon -34.7% | MCF7 breast -63% | HCC-2998 colon -83.3% | KM12 colon -47.6%
inactive: SK-OV-3 ovarian 68.9% | HS 578T breast 12.5%

CC(C)(C)c1cc(-n2c(-c3ccc(Cl)cc3)nc3cc(C(=O)Nc4ccc(Cl)cc4)ccc32)n[nH]1
inactive: SR leukemia 70.3% | RPMI-8226 leukemia 51.1% | OVCAR-8 ovarian 61.6% | OVCAR-5 ovarian 93% | OVCAR-4 ovarian 56.4% | SK-OV-3 ovarian 99.8% | IGROV1 ovarian 40.3% | OVCAR-3 ovarian 45.8% | HS 578T breast 55.8% | NCI/ADR-RES ovarian 40.4% | T-47D breast 25.2% | BT-549 breast 58.7% | MDA-MB-435 melanoma 73.3% | SW-620 colon 55.9% | MCF7 breast 38.5% | HCC-2998 colon 63.9% | KM12 colon 25.9%
